# According to PubChem BioAssay:
# Calls of active or inactive are those of the source.
# Assays:
# [1] = binders of probe aFSTL3 on microarray, primary screen, stem cell growth factor project, biochemical, small-molecule microarray, fluorescence 635/667 (AID 1064); details: higher = more signal;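 further: measures binding of the biotinylated anti-FSTL3 antibody to printed compounds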
# [2] = binders from COS7 lysate, DM2A8 probe, primary screen, torsin A project, cell lysate, small-molecule microarray, fluorescence 635/667 (AID 1065); details: higher = more signal, COS7 lysate expressing mutant human TOR1A
# [3] = binders of probe aFGF2 on microarray, primary screen, stem cell growth factor project, biochemical, small-molecule microarray, fluorescence 635/667 (AID 1067); details: higher = more signal;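 further: measures binding of biotinylated aFGF2 protein to printed compounds on slides; z-score merges feature fluorescence and signal-to-noise across triplicate slides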
# [4] = binders of probe aFGF10 on microarray, primary screen, stem cell growth factor project, biochemical, small-molecule microarray, fluorescence 635/667 (AID 1071); details: higher = more signal;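 further: score merges 667 nm spot intensity and signal to noise from triplicate slides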
# [5] = biological target: Neurogenic locus notch homolog protein 2 (Homo sapiens) (UniProt Q04721); experiment: Notch2 binders on small-molecule microarrays, primary screen, biochemical, small-molecule microarray, 635 nm fluorescence, stem cell growth factors (AID 1073); details: Notch2 binding, higher = more signal
# [6] = biological target: Pro-neuregulin-1, membrane-bound isoform (Homo sapiens) (UniProt Q02297); experiment: NRG1 binders on small-molecule microarrays, primary screen, psychiatric disease protein project, biochemical, small-molecule microarray, fluorescence 635/667 (AID 1075); details: NRG1 binding, 635 nm fluorescence, higher = more signal;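 further: score combines 667 nm spot fluorescence with signal to noise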
# Sequence of Pro-neuregulin-1, membrane-bound isoform (Homo sapiens) (Q02297 whole entry, looked up, the tested form may be a part, canonical isoform): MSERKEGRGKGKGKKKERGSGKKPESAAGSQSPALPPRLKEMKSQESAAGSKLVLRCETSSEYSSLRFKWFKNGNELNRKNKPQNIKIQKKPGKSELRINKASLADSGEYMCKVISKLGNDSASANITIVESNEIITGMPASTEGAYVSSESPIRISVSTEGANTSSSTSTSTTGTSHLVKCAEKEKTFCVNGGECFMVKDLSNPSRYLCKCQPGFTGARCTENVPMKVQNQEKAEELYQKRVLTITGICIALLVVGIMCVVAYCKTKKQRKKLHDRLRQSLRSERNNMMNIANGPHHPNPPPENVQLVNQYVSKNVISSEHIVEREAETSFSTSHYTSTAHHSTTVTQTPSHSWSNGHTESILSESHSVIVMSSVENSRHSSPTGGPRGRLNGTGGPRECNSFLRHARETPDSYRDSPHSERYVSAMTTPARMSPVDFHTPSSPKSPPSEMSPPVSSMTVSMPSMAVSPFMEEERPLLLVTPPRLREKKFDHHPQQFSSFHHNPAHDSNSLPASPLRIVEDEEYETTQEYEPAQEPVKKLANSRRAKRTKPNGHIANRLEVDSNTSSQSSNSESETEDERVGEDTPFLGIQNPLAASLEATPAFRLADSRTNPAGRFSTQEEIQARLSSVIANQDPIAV
# [7] = test system: Neuregulin-1 EGF-like domain; experiment: binders of neuregulin-1 EGF-like domain, primary screen, biochemical, small-molecule microarray, 635 nm fluorescence (AID 1081); details: small-molecule microarray binding, higher = more signal;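 further: binding of the protein to compounds printed on small-molecule microarray slides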
# [8] = FRG1 promoter luciferase signal modulators, primary screen, FRG1 inhibition for FSHD, cell-based, C2C12 myotubes, firefly/Renilla luciferase, luminescence (AID 1084); details: higher = more signal, called active from +8 up or from −8 down
# [9] = binders of probe aFST on microarray, primary screen, stem cell growth factor project, biochemical, small-molecule microarray, fluorescence 635/667 (AID 1086); details: higher = more signal;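 further: score merges 667 nm fluorescence with signal-to-noise of each printed compound spot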
# [10] = binders of probe aHhip on microarray, primary screen, stem cell growth factor project, biochemical, small-molecule microarray, fluorescence 635/667 (AID 1087); details: higher = more signal;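 further: score merges spot fluorescence at 667nm with spot signal to noise ratio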
# [11] = test system: PRMT1 (protein arginine N-methyltransferase 1); experiment: PRMT1 binders on small-molecule microarrays, primary screen, biochemical, small-molecule microarray, 635 nm fluorescence (AID 1088); details: small-molecule microarray binding, higher = more signal;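 further: binding of Prmt1 protein to compounds spotted on small-molecule microarray slides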
# [12] = yeast growth modulation, basal conditions, primary screen, YJM789 clinical isolate, OD600, 24 h (AID 1089);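 further: growth of clinical yeast isolate S. cerevisiae YJM 789 seeded 1000 cells per well; test concentration not given here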; details: S. cerevisiae YJM789 growth, higher = more signal, called active from +8 up or from −8 down
# [13] = fission yeast growth modulation, primary screen, strain 972, OD600, 24 h, no modulator (AID 1090);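 further: basal condition with compound alone and no growth modifier present; test concentration not given here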; details: S. pombe 972 growth, higher = more signal, called active from +8 up or from −8 down
# [14] = S. cerevisiae growth modulation with rapamycin, primary screen, strain BY4716, OD600, 96 h (AID 1091); details: higher = more signal, called active from +8 up or from −8 down; further: test concentration not given here
# [15] = biological target: Torsin-1A-interacting protein 2 (Homo sapiens) (UniProt Q8NFQ8); experiment: LULL1 binders on small-molecule microarray, primary screen, cell lysate, human LULL1 lysate, 635/667 nm fluorescence (AID 1092); details: hLULL1 lysate binding, 635 nm fluorescence, higher = more signal;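 further: probe is lysate of COS7 cells overexpressing human LULL1; score merges per-feature 667 nm fluorescence with signal-to-noise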
# Sequence of Torsin-1A-interacting protein 2 (Homo sapiens) (Q8NFQ8 whole entry, looked up): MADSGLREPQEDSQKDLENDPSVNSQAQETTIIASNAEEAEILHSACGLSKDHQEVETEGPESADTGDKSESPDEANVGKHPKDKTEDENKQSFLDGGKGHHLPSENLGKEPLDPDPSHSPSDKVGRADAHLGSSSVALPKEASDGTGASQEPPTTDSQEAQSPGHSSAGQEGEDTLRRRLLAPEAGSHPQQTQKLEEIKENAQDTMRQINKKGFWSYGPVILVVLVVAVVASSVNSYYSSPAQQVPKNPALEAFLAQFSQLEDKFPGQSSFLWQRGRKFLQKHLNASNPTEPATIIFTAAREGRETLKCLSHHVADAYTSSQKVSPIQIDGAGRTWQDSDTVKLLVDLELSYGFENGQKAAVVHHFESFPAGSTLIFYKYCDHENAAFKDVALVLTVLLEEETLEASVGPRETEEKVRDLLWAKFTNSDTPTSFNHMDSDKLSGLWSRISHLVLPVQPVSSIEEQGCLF
# [16] = E. coli growth modulation, two-sided OD650, primary screen, E. coli filamentation project, strain DRC41, 24 h (AID 1093); details: OD650, 24 h, higher = more signal, called active from +8 up or from −8 down;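 further: MC1000 strain lacking acrAB efflux and sulA so SOS filamentation is blocked; test concentration not given here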
# [17] = small-molecule microarray binders of probe aLefty2, primary screen, biochemical, biotinylated probe, 635/667 nm fluorescence (AID 1094); details: higher = more signal;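 further: score merges spot fluorescence near 667 nm with spot signal-to-noise ratio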
# [18] = test system: Noggin (protein binding on small-molecule microarray); experiment: Noggin binders on small-molecule microarray, primary screen, biochemical, 635/667 nm fluorescence (AID 1095); details: 635 nm fluorescence, higher = more signal;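 further: score merges 667 nm feature fluorescence with signal to noise over triplicate slides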
# [19] = biological target: Neurogenic locus notch homolog protein 3 (Homo sapiens) (UniProt Q9UM47); experiment: NOTCH3 binders on small-molecule microarray, primary screen, biochemical, 635/667 nm fluorescence (AID 1096); details: NOTCH3 binding, 635 nm fluorescence, higher = more signal
# Sequence of Neurogenic locus notch homolog protein 3 (Homo sapiens) (Q9UM47 whole entry, looked up): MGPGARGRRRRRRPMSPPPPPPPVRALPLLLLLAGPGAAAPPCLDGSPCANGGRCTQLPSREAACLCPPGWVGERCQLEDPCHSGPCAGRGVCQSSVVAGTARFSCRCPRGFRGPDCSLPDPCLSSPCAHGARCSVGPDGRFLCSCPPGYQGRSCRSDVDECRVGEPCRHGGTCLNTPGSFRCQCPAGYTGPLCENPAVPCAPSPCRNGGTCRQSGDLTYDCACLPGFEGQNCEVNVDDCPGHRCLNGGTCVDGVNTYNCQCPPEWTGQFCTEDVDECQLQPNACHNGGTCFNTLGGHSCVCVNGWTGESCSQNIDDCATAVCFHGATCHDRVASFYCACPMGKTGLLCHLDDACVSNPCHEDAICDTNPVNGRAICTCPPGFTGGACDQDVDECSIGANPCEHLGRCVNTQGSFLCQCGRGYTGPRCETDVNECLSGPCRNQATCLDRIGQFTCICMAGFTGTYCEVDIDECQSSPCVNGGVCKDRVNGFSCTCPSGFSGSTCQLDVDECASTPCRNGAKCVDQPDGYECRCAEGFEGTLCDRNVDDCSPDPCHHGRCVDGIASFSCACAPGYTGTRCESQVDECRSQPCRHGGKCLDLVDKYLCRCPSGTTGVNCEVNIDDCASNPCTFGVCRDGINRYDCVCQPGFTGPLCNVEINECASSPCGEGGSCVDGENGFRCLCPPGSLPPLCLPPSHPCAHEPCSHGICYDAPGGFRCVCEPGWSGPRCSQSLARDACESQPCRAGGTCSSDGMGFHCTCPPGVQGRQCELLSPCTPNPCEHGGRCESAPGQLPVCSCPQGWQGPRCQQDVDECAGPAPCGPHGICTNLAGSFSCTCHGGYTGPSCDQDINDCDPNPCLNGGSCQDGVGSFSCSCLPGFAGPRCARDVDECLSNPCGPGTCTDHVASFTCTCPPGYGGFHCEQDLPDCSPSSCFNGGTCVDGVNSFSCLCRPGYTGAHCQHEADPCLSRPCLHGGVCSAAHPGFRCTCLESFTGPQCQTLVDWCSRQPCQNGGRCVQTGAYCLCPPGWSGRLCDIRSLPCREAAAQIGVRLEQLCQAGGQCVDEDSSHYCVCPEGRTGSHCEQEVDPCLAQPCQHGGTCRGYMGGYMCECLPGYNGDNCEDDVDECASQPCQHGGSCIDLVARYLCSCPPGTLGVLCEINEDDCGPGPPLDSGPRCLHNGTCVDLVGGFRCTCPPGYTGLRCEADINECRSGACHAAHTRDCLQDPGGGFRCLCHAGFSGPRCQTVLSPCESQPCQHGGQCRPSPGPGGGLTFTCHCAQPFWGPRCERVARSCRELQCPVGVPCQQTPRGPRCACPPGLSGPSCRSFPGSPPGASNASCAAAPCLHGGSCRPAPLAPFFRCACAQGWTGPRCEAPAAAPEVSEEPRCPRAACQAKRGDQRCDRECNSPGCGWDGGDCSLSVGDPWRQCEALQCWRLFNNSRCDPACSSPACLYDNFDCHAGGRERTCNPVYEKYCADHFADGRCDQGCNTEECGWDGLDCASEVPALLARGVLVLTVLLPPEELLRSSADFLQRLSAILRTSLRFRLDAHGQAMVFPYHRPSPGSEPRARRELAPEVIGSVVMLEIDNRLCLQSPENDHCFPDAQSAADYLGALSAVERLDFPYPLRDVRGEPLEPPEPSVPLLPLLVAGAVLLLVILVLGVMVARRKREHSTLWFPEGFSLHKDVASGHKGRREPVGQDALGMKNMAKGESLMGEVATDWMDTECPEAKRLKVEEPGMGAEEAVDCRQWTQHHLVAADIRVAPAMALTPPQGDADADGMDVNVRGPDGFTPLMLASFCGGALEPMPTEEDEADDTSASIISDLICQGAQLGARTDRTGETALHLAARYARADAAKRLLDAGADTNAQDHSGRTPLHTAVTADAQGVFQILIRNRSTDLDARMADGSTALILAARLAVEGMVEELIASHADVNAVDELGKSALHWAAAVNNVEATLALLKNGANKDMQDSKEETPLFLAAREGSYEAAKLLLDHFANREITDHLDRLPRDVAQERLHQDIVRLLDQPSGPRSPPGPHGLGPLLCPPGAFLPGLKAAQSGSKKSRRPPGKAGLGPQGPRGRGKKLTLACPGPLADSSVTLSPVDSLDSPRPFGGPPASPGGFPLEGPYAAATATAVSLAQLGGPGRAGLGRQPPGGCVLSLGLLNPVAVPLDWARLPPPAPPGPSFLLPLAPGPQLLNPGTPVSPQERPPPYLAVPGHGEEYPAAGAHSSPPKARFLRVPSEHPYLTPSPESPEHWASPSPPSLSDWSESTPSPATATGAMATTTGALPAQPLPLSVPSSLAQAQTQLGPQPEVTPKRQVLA
# [20] = small-molecule microarray binders of probe aEGFR, primary screen, biochemical, biotinylated probe, 635/667 nm fluorescence (AID 1097); details: higher = more signal;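 further: probe is a biotinylated anti-EGFR antibody binding compounds printed on slides; score combines fluorescence near 667 nm and signal to noise of each spot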
Compound,composite z-score [1],composite z-score [2],composite z-score [3],composite z-score [4],composite z-score [5],composite z-score [6],composite z-score [7],z-score [8],composite z-score [9],composite z-score [10],composite z-score [11],z-score [12],z-score [13],z-score [14],composite z-score [15],z-score [16],composite z-score [17],composite z-score [18],composite z-score [19],composite z-score [20]
CCCC[C@H]1CN2[C@@H](CC[C@@H](C)[C@@H]2c2ccc(Br)cc2)C(=O)O1,-0.333,0.389,-0.0894,-0.947,0.564,1.19,1.11,-0.374 (inactive),0.253,0.0722,1.56,0.149 (inactive),-16.5 (active),-0.435 (inactive),1.28,0.0173 (inactive),-0.109,0.444,0.728,-0.0616
CC(CCN1CCCc2nc(C)c(C)cc21)=NO[C@H](C)c1cn([C@@H]2COC[C@H]2O)nn1,-0.396,1.37,-0.0788,0.359,0.6,0.0261,1.17,0.59 (inactive),0.3,-0.195,1.16,1.17 (inactive),1.12 (inactive),0.468 (inactive),0.788,1.24 (inactive),0.13,0.566,0.676,0.187
CCOC(=O)[C@H](Cc1ccccc1)NC(=O)CCC1CC(OC(=O)NCCc2ccc(F)cc2)CC2(CCCC(COC(=O)NCc3cccc(C(F)(F)F)c3)O2)O1 (stereo not given in full),-0.334,0.0606,0.0102,0.758,1.49,1.28,1.05,-0.342 (inactive),0.332,-0.121,1.45,0.563 (inactive),0.106 (inactive),0.029 (inactive),2.9,0.468 (inactive),-0.0008,0.832,1.11,0.12
C[C@@H](c1ccccc1)N1C(=O)[C@H]2[C@H]3[C@H](O)[C@H](O)CC(=NNC(=O)OCc4ccccc4)[C@@H]3CC[C@H]2C1=O,-0.909,2.62,-0.203,-0.261,-0.155,-0.536,1.22,-0.491 (inactive),0.0473,0.161,1.57,-0.291 (inactive),0.452 (inactive),5.24 (inactive),0.0265,0.482 (inactive),-0.19,1.89,-0.11,-0.508
CCN1C(=O)[C@H]2[C@H]3[C@H](O)[C@H](O)CC(=NOC[C@@H](O)[C@H]4O[C@@H]5OC(C)(C)O[C@@H]5[C@H]4O)[C@@H]3CC[C@H]2C1=O,-0.635,-0.112,-0.173,0.242,0.352,0.12,-0.0114,-0.116 (inactive),0.156,-0.291,-0.556,0.141 (inactive),0.234 (inactive),0.33 (inactive),-0.0973,0.454 (inactive),-0.159,0.0713,-0.124,-0.0685
CCOC(=O)CCN1C(=O)[C@H]2[C@H]3[C@H](O)[C@H](O)CC(=NO[C@@H]4O[C@H](CO)[C@@H](O)[C@H](O)[C@H]4O)[C@H]3CC[C@H]2C1=O,-0.379,0.508,0.0395,0.232,0.44,0.0332,0.569,0.261 (inactive),0.857,-0.195,-0.145,-0.703 (inactive),0.354 (inactive),-0.387 (inactive),0.211,0.389 (inactive),0.0008,0.404,0.195,-0.115
C[C@@H]1CC[C@H]2C(=O)N3[C@@H](CC[C@@H](C)[C@@H]3c3ccc(Br)cc3)C(=O)N2[C@H]1c1ccc(Br)cc1,-0.241,0.318,-0.131,0.3,0.599,-0.0193,0.354,-0.469 (inactive),0.343,-0.173,-0.455,-0.275 (inactive),-4.1 (inactive),0.805 (inactive),0.241,-0.19 (inactive),-0.0865,0.259,0.305,-0.0987
CO[C@@H]1COC(=O)[C@@H]2CCCN2C(=O)[C@@H](C)COC(=O)CCC[C@H]1C,-0.468,0.352,-0.0836,0.367,0.997,-0.0887,1.19,-0.343 (inactive),-0.288,-0.0645,1.55,-1.86 (inactive),-0.875 (inactive),-0.815 (inactive),0.871,-0.76 (inactive),-0.176,0.456,0.525,0.158
CC(CCC(=O)OC[C@H]1O[C@H](C#Cc2ccccc2)C=C[C@@H]1Oc1ccc(C)cc1)=NO[C@H](C)c1cn([C@@H]2COC[C@H]2O)nn1,-0.484,0.522,-0.148,0.0898,-0.31,-0.0103,0.452,-1.03 (inactive),-0.0115,-0.134,0.535,-1.42 (inactive),-0.688 (inactive),-0.0188 (inactive),0.042,-0.342 (inactive),-0.128,0.375,-0.151,-0.137
COC(=O)[C@H](C)NC(=O)CCC1CC(OC(=O)NCc2ccc3c(c2)OCO3)CC2(CCCC(COC(=O)NCCC(C)C)O2)O1 (stereo not given in full),-0.312,0.255,-0.0837,0.338,0.821,1.14,0.808,1.52 (inactive),0.0929,-0.318,1.55,-0.916 (inactive),-0.031 (inactive),-1.24 (inactive),2.28,0.861 (inactive),-0.166,0.501,0.437,-0.0858
